In the supplement of paper PMC12067093, “Discovery and optimisation of a covalent ligand for TRIM25 and its application to targeted protein ubiquitination” (Chemical Science, 2025):
Targets with the largest changes are over-represented here; the source holds about 21,000 in all.

compound: CC1Cc2ccccc2N1C(=O)C1CCCN(C1)C(=O)CCl (mixture of isomers) [TRIM25 ligand 11 (diastereomer mixture)]; test: probe-labelled cysteine peptide fold change vs DMSO (competition) (log2 fold change); higher = less target engagement (more negative = stronger competition); settings: 10 µM; THP-1; incubation time: 4 h
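Also: competitive chemoproteomic profiling in live THP-1 cells with an iodoacetamide desthiobiotin (IA-DTB) probe, comparing probe-labelled peptide intensities in compound-treated cells against DMSO-treated controls.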

Compared with “NCAPD3_P42695_361_ILLQHICAK (UniProt P42695)”, “MRTO4_Q9UKD2_176_RGVVTLLSDYEVCK (UniProt Q9UKD2)” is higher in “probe-labelled cysteine peptide fold change” value: -0.145 for the first, 0.091 for the second.

Compared with “MED14_O60244_635_AGEMCAFNK (UniProt O60244)”, “MOCS3_O95396_193_YLVNDACVLAGRPLVSASALR (UniProt O95396)” is lower in “probe-labelled cysteine peptide fold change” value: -0.0268 for the first, -0.0913 for the second.

First: MCM5_P33992_221_CVDFQTLK (UniProt P33992)
Second: MED1_Q15648_302_WTPSFSSITSANSVDLPACFFLK (UniProt Q15648)
The “probe-labelled cysteine peptide fold change” value of the first is lower: -0.0141 for the first, -0.00458 for the second.

First: MDN1_Q9NU22_3690_LLGSQLLACTLSHNTLFGEAPSDLMVKPDGPYDFYQHPNVPEAR (UniProt Q9NU22)
Second: MYO9B_Q13459_152_QQADFDDLCNLPELTEGNLLK (UniProt Q13459)
The “probe-labelled cysteine peptide fold change” value of the first is higher: 0.00494 for the first, -0.135 for the second.

Compared with “NCAPG_Q9BPX3_177_DDECPVVNAYATLIENDSNPEVR (UniProt Q9BPX3)”, “NCAPD3_P42695_143_CIQTLK (UniProt P42695)” is higher in “probe-labelled cysteine peptide fold change” value: -0.316 for the first, 0.0922 for the second.

Going from “MPG_P29372_56_AGQPHSSSDAAQAPAEQPHSSSDAAQAPCPR (UniProt P29372)” to “MSTO1_Q9BUK6_232_LHFYVEECDYLQGFQILCDLHDGFSGVGAK (UniProt Q9BUK6)”, the “probe-labelled cysteine peptide fold change” value falls from 0.193 to 0.183.

Compared with “MLST8_Q9BVC4_107_WMYTGGEDCTAR (UniProt Q9BVC4)”, “LYST_Q99698_3649_LCYVQSLAGHK (UniProt Q99698)” is higher in “probe-labelled cysteine peptide fold change” value: 0.0109 for the first, 0.0365 for the second.

In the case of “METAP2_P50579_263_IIDCAFTVTFNPK (UniProt P50579)”, the “probe-labelled cysteine peptide fold change” value is reported as 0.0495.
